The results in this text go back to PubChem BioAssay (NCI).

Among the test systems are NCI-H23 lung; NCI-H226 lung; NCI-H322M lung; HOP-62 NSCLC; NCI-H460 lung; HOP-92 NSCLC; NCI-H522 lung; A549/ATCC NSCLC; 786-0 renal; COLO 205 colon.
Assay in all cases: NCI-60 one-dose screen, 48 h (100 = growth as untreated, 0 = no growth, -100 = all killed)
Common to all, as to conditions: 10 µM

Compounds without any hit were thinned out: in the full panel of roughly 83,000, 20% have a hit.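 The endpoint reported here, percent growth, reads 100 for growth as untreated, 0 for no net growth and -100 for all cells dead.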 A number with no mark means an inactive call. The source made the active and inactive calls. Rule for the calls: active = growth percent below 10; inactive = the rest.

As for `CC(C)NC(=O)OCc1c(COC(=O)NC(C)C)c(-c2ccc(Cl)c(Cl)c2)n2c1SCC2`, the growth with NCI-H23 lung is 38.6%; in the test with NCI-H226 lung, -43.7% (active); in the test with NCI-H322M lung, 51.4%; in the test on HOP-62 NSCLC, 28.7%; with NCI-H460 lung, 13.3%; in the test with HOP-92 NSCLC, 50.8%. Besides, the growth in the test on NCI-H522 lung was 32%; with A549/ATCC NSCLC it was 55.3%; with 786-0 renal it was 19%; with COLO 205 colon, 53.6%.
Regarding `COc1cc(OC)c2ccc(=O)oc2c1`, the growth is 101% with NCI-H23 lung; 114% in the test with NCI-H226 lung; 107% in the test on NCI-H322M lung; 101% in the test on HOP-62 NSCLC; 104% in the test with NCI-H460 lung; 98.3% in the test with HOP-92 NSCLC. Further, the growth in the test with NCI-H522 lung is 116%; in the test with A549/ATCC NSCLC, 97%; in the test on 786-0 renal, 105%; in the test on COLO 205 colon, 107%.
Regarding `N#CCc1ccc([N+](=O)[O-])cc1`, the growth in the test on NCI-H23 lung is 98.5%; in the test with NCI-H226 lung, 98.2%; in the test with NCI-H322M lung, 99.1%; with HOP-62 NSCLC, 90.7%; in the test on NCI-H460 lung, 102%; in the test on HOP-92 NSCLC, 92.7%. Also, the growth was 101% with NCI-H522 lung, 96.6% with A549/ATCC NSCLC, 106% in the test on 786-0 renal and 105% in the test on COLO 205 colon.
For `Cc1cc(NC(=O)CSCC(=O)O)no1`, the growth was 102% in the test on NCI-H23 lung; 110% with NCI-H226 lung; 96.7% with NCI-H322M lung; 96.3% in the test on HOP-62 NSCLC; 110% with NCI-H460 lung; 107% with HOP-92 NSCLC. Also, the growth in the test with NCI-H522 lung was 101%; in the test on A549/ATCC NSCLC it was 97.2%; with 786-0 renal, 103%; in the test on COLO 205 colon it was 110%.
For the compound `C=C1CC/C=C(\C)C(=O)C[C@@H]2[C@@H]1CC2(C)C`, the growth in the test on NCI-H23 lung was 107%; with NCI-H226 lung, 107%; in the test on NCI-H322M lung it was 119%; with HOP-62 NSCLC it was 119%; with NCI-H460 lung, 107%; in the test on HOP-92 NSCLC it was 88.4%. Moreover, the growth was 85.3% in the test with NCI-H522 lung, 109% with A549/ATCC NSCLC, 104% in the test with 786-0 renal and 110% in the test on COLO 205 colon.
Turning to `CN(C)c1ccc(S(=O)(=O)O)cc1`, the growth is 103% with NCI-H23 lung; 96.6% in the test with NCI-H226 lung; 116% in the test on NCI-H322M lung; 91.1% in the test with HOP-62 NSCLC; 109% in the test on NCI-H460 lung; 85.8% in the test on HOP-92 NSCLC. Also, the growth is 101% in the test with NCI-H522 lung, 105% in the test on A549/ATCC NSCLC, 110% in the test on 786-0 renal and 102% in the test on COLO 205 colon.
Turning to `N=c1c(C(=O)OCc2ccccc2)ncc(CCl)n1O`, the growth in the test with NCI-H23 lung is 100%; in the test on NCI-H226 lung, 92.9%; with NCI-H322M lung, 98.6%; in the test on HOP-62 NSCLC it was 95.7%; with NCI-H460 lung it was 99.4%; in the test with HOP-92 NSCLC, 97.3%. For the same compound, the growth with NCI-H522 lung is -43.4% (active); with A549/ATCC NSCLC, 101%; with 786-0 renal, 81.6%; in the test with COLO 205 colon it was 116%.
For `NC(=S)NN=C1CCCC1`, the growth was 83.2% in the test with NCI-H23 lung; 95.6% in the test on NCI-H226 lung; 91.7% with NCI-H322M lung; 95% in the test on HOP-62 NSCLC; 104% in the test with NCI-H460 lung; 82.1% in the test with HOP-92 NSCLC. The growth with NCI-H522 lung is 99.8%; in the test with A549/ATCC NSCLC, 81.1%; in the test with 786-0 renal, 106%; in the test with COLO 205 colon it was 101%.
As to `CS(=O)CC1=NC(=N)N=C1CS(C)=O` (stereo not given), the growth in the test on NCI-H23 lung is 100%; with NCI-H226 lung it was 102%; with NCI-H322M lung, 101%; in the test on HOP-62 NSCLC it was 100%; in the test on NCI-H460 lung, 106%; with HOP-92 NSCLC, 103%. Also, the growth is 99.9% with NCI-H522 lung, 97.5% in the test with A549/ATCC NSCLC, 102% in the test on 786-0 renal and 117% with COLO 205 colon.
On to `NC(=O)N/N=C\c1ccco1`, for which the growth in the test on NCI-H23 lung is 108%; with NCI-H226 lung, 102%; with NCI-H322M lung, 94.1%; with HOP-62 NSCLC, 112%; with NCI-H460 lung, 117%; with HOP-92 NSCLC, 102%. For the same compound, the growth in the test on NCI-H522 lung was 92.1%; with A549/ATCC NSCLC it was 110%; in the test on 786-0 renal, 104%; in the test with COLO 205 colon, 119%.
`CC(C)=NNc1ccc([N+](=O)[O-])cc1[N+](=O)[O-]`: the growth with NCI-H23 lung is 95.5%; in the test on NCI-H226 lung it was 98.3%; in the test on NCI-H322M lung, 87.9%; with HOP-62 NSCLC it was 87.9%; in the test with NCI-H460 lung it was 88.1%; with HOP-92 NSCLC, 80.2%. In addition, the growth was 82.1% with NCI-H522 lung, 83.2% with A549/ATCC NSCLC, 93.8% with 786-0 renal and 84.9% with COLO 205 colon.
With `COc1cc2c(cc1O)CC[C@@H]1C2CC[C@@]2(C)C1CC[C@@H]2O` (stereo not given in full), the growth in the test with NCI-H23 lung was 406%; in the test on NCI-H226 lung, 57.7%; with NCI-H322M lung, 53.5%; with HOP-62 NSCLC it was 33.3%; in the test on NCI-H460 lung, 8.58% (active); in the test on HOP-92 NSCLC, 79.8%. The growth is 1.84% (active) in the test with NCI-H522 lung, 13.9% in the test with A549/ATCC NSCLC, 36% in the test with 786-0 renal and 82.5% in the test with COLO 205 colon.
`CCN(CC)C(=O)/C=C(/C)c1ccccc1`: the growth was 96.5% in the test with NCI-H23 lung; 97.2% in the test with NCI-H226 lung; 106% with NCI-H322M lung; 109% in the test with HOP-62 NSCLC; 104% in the test on NCI-H460 lung; 80.2% in the test with HOP-92 NSCLC. For the same compound, the growth in the test with NCI-H522 lung is 107%; in the test on A549/ATCC NSCLC, 113%; with 786-0 renal, 101%; with COLO 205 colon, 106%.
In the case of `O=[N+]([O-])c1ccc(-c2noc(-c3cccs3)n2)cc1`, the growth in the test on NCI-H23 lung was 82.1%; in the test with NCI-H226 lung it was 86.3%; with NCI-H322M lung, 81.4%; with HOP-62 NSCLC it was 87.6%; in the test on NCI-H460 lung it was 82.7%; in the test with HOP-92 NSCLC, 91.8%. The growth in the test with NCI-H522 lung was 81.7%; in the test on A549/ATCC NSCLC, 81.3%; with 786-0 renal, 76.1%; in the test on COLO 205 colon, 111%.
In the case of `COc1cc(C(=O)N/N=C/c2cccc([N+](=O)[O-])c2)cc(OC)c1OC`, the growth with NCI-H23 lung is 61.7%; in the test with NCI-H226 lung, 77.8%; with NCI-H322M lung it was 87.2%; in the test with HOP-62 NSCLC, 77.1%; with NCI-H460 lung, 18.5%; in the test with HOP-92 NSCLC, 70.7%. Moreover, the growth with NCI-H522 lung is 19.6%; with A549/ATCC NSCLC it was 65.7%; with 786-0 renal it was 78.2%; in the test on COLO 205 colon, 30.2%.
